Test results reported in the supplement of paper PMC9942566.
± gives the standard deviation of the averaged measurements.

Test system: Serratia marcescens K904 PosmB-luxCDABE reporter (pMQ747)
Assay: PosmB-lux reporter fold induction (RLU/OD600 relative to no-compound control), highest over Biolog concentrations; higher = stronger reporter activation
Conditions: ΔrcsB mutant CMS5177; 4 h
Method: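 Serratia marcescens K904 (wild type) or its isogenic ΔrcsB mutant, carrying the Rcs-dependent PosmB-luxCDABE reporter plasmid pMQ747, was grown in LB at OD600 0.1 in Biolog Phenotype MicroArray plates PM11-20 for 4 h at 30-32°C. Each compound is present at 3-4 proprietary concentrations (not stated); per the Fig. S1 legend the value given is the highest fold over those wells. Three independent trials.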

| Structure (SMILES) | PosmB-lux reporter fold induction |
| --- | --- |
| CCn1cc(C(=O)O)c(=O)c2cc(F)c(N3CCNCC3)nc21 [Enoxacin] (Biolog plate: PM11, well positions: E5-8) | 1.45 ± 0.3 |
| S=c1nc[nH]c2nc[nH]c12 [6-Mercapto-purine] (Biolog plate: PM13, well positions: C1-4) | 1.22 ± 0.54 |
| Oc1c(Cl)cc(Cl)c2cccnc12 [5,7-Dichloro-8-hydroxyquinoline] (Biolog plate: PM15, well positions: C1-4) | 1.43 ± 0.18 |
| CC(C(=O)O)c1cccc(C(=O)c2ccccc2)c1 (stereo not given) [ketoprofen (an NSAID)] (Biolog plate: PM18, well positions: A2-4) | 1 ± 0.37 |
| CCS(=O)(=O)CCn1c([N+](=O)[O-])cnc1C [tinidazole] (Biolog plate: PM18, well positions: F5-8) | 1 ± 0.3 |
| CCn1cc(C(=O)O)c(=O)c2cc(F)c(N3CCNCC3)cc21 [norfloxacin] (Biolog plate: PM16, well positions: B1-4) | 1.91 ± 0.65 |
| Cc1onc(-c2ccccc2)c1C(=O)N[C@@H]1C(=O)N2[C@@H]1SC(C)(C)[C@@H]2C(=O)O [Oxacillin] (Biolog plate: PM12, well positions: B1-4) | 1.31 ± 0.52 |
| O=C1C=C(O)C(=O)c2ccccc21 [lawsone] (Biolog plate: PM19, well positions: E9-12) | 1.14 ± 0.35 |
| [Cl-].[Li+] [lithium chloride] (Biolog plate: PM17, well positions: F1-4) | 2.92 ± 1 |
| O=C(O)c1cn(C2CC2)c2cc(N3CCNCC3)c(F)cc2c1=O [ciprofloxacin] (Biolog plate: PM20, well positions: D5-8) | 1.49 ± 0.33 |
| O=P(O)(O)OP(=O)(O)O [sodium pyrophosphate decahydrate] (Biolog plate: PM18, well positions: A5-8) | 0.615 ± 0.16 |
| CCn1cc(C(=O)O)c(=O)c2ccc(C)nc21 [Nalidixic Acid] (Biolog plate: PM11, well positions: E9-12) | 8.63 ± 3.1 |
| [Na+].[Na+].[O]=[W](=[O])([O-])[O-] [sodium tungstate] (Biolog plate: PM17, well positions: E9-12) | 0.99 ± 0.14 |
| Nc1ccc(S(=O)(=O)Nc2ccc(Cl)nn2)cc1 [sulfachloro-pyridazine] (Biolog plate: PM17, well positions: C5-8) | 1.63 ± 0.15 |
| CN(C)CCCN1c2ccccc2Sc2ccc(Cl)cc21 [chlorpromazine] (Biolog plate: PM17, well positions: D9-12) | 1.63 ± 0.49 |
| Nc1ccc(S(N)(=O)=O)cc1 [sulfanilamide] (Biolog plate: PM16, well positions: B5-8) | 1.59 ± 0.33 |
| C/C=C/C=C/C(=O)O [sorbic acid] (Biolog plate: PM16, well positions: H9-12) | 4.84 ± 2.9 |
| CC(=O)O[C@H]1C[C@@]2(C)[C@@H](C[C@@H](O)[C@H]3[C@@]4(C)CC[C@@H](O)[C@@H](C)[C@@H]4CC[C@@]32C)/C1=C(\CCC=C(C)C)C(=O)O [Fusidic acid] (Biolog plate: PM15, well positions: C5-8) | 1.43 ± 0.16 |
| O=c1c(O)c(-c2cc(O)c(O)c(O)c2)oc2cc(O)cc(O)c12 [myricetin] (Biolog plate: PM18, well positions: G9-12) | 0.868 ± 0.31 |
| Cn1c(=O)c2c(ncn2C)n(C)c1=O [caffeine] (Biolog plate: PM17, well positions: H5-8) | 1.52 ± 0.34 |

| Structure (SMILES) | PosmB-lux reporter fold induction |
| --- | --- |
| CO[C@@]1(NC(=O)Cc2cccs2)C(=O)N2C(C(=O)O)=C(COC(N)=O)CS[C@@H]21 [Cefoxitin] (Biolog plate: PM14, well positions: E1-4) | 1.2 ± 0.19 |
| N.N.N.N.N.N.[Cl-].[Cl-].[Cl-].[Co+3] [hexammine cobalt (III) chloride] (Biolog plate: PM19, well positions: H1-4) | 1.35 ± 0.2 |
| CC(C)NCC(O)COc1cccc2ccccc12 (racemic) [D,L-propranolol] (Biolog plate: PM20, well positions: B5-8) | 1.24 ± 0.19 |
| Cc1nnc(SCC2=C(C(=O)O)N3C(=O)[C@@H](NC(=O)Cn4cnnn4)[C@H]3SC2)s1 [Cefazolin] (Biolog plate: PM11, well positions: E1-4) | 1.12 ± 0.15 |
| CN(C)[C@@H]1C(O)=C(C(N)=O)C(=O)[C@@]2(O)C(O)=C3C(=O)c4c(O)ccc(Cl)c4[C@@](C)(O)[C@H]3C[C@@H]12 [Chlortetracycline] (Biolog plate: PM11, well positions: A5-8) | 1.3 ± 0.26 |
| O=c1ccc2ccccc2o1 [coumarin] (Biolog plate: PM19, well positions: A9-12) | 0.853 ± 0.16 |
| NC[C@@H]1O[C@H](O[C@H]2[C@@H](O)[C@H](O[C@@H]3[C@@H](O)[C@H](N)C[C@H](N)[C@H]3O[C@H]3O[C@H](CO)[C@@H](O)[C@H](O)[C@H]3N)O[C@@H]2CO)[C@H](N)[C@@H](O)[C@@H]1O [Paromomycin] (Biolog plate: PM12, well positions: C1-4) | 1.42 ± 0.79 |
| Nc1ncn([C@@H]2O[C@H](CO)[C@@H](O)[C@H]2O)c(=O)n1 [5-azacytidine] (Biolog plate: PM16, well positions: E5-8) | 2.23 ± 0.64 |
| CCCCCCCCCCCC[N+](C)(C)C [Dodecyltrimethyl ammonium bromide] (Biolog plate: PM12, well positions: H9-12) | 1.97 ± 0.62 |
| CC(C)(C)CC(C)(C)c1ccc(OCCOCC[N+](C)(C)Cc2ccccc2)cc1 [Benzethonium chloride] (Biolog plate: PM12, well positions: E9-12) | 1.69 ± 0.07 |
| N=C(NCCCCCCNC(=N)NC(=N)Nc1ccc(Cl)cc1)NC(=N)Nc1ccc(Cl)cc1 [chlorhexidine] (Biolog plate: PM19, well positions: C1-4) | 1.19 ± 0.57 |
| O=C(O)c1ccccc1S [Thiosalicylic acid] (Biolog plate: PM17, well positions: A9-12) | 0.982 ± 0.15 |
| CCn1nc(C(=O)O)c(=O)c2cc3c(cc21)OCO3 [cinoxacin] (Biolog plate: PM16, well positions: D9-12) | 16.4 ± 3.4 |
| [Cl][Cu][Cl] [Cupric chloride] (Biolog plate: PM13, well positions: H1-4) | 1.06 ± 0.1 |
| CNC(C)C1CCC(N)C(OC2C(N)CC(N)C(OC3OCC(C)(O)C(NC)C3O)C2O)O1 (stereo not given) [Gentamicin] (Biolog plate: PM11, well positions: G5-8) | 1.47 ± 0.41 |
| O=C1OC(CN2CCOCC2)CN1/N=C/c1ccc([N+](=O)[O-])o1 (stereo not given) [Furaltadone] (Biolog plate: PM14, well positions: A5-8) | 1.51 ± 0.47 |
| O=[Si](O)O [sodium metasilicate] (Biolog plate: PM18, well positions: E1-4) | 0.928 ± 0.32 |
| CN(C)C(=O)/N=N/C(=O)N(C)C [diamide] (Biolog plate: PM16, well positions: D5-8) | 2.26 ± 0.64 |
| CC1COc2c(N3CCN(C)CC3)c(F)cc3c(=O)c(C(=O)O)cn1c23 (stereo not given) [Ofloxacin] (Biolog plate: PM11, well positions: H9-12) | 1.96 ± 0.47 |
| CCOc1ccc2ccccc2c1C(=O)N[C@@H]1C(=O)N2[C@@H]1SC(C)(C)[C@@H]2C(=O)O [Nafcillin] (Biolog plate: PM11, well positions: D9-12) | 1.05 ± 0.14 |
